From PubChem BioAssay (NCI) come the findings set out here.

About 83,000 compounds went through this panel and 20% of them were active in at least one assay; those are over-represented in the sample as a whole.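 The endpoint reported here, percent growth, reads 100 for growth as untreated, 0 for no net growth and -100 for all cells dead.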 Unmarked numbers belong to inactive results. The source made the active and inactive calls.

This test deals with MOLT-4 leukemia. As to the kind of experiment: NCI-60 one-dose screen, 48 h (100 = growth as untreated, 0 = no growth, -100 = all killed). The following applies: 10 µM unless noted. The procedure:
Growth inhibition of the MOLT-4 human tumor cell line is measured as a screen for anti-cancer activity. Cells are grown in 96 well plates and exposed to the test compound for 48 hours. Compounds are tested at a single concentration, which is 10^-5 M for most compounds. The reported endpoint is percent growth (GI% or GIPRCNT), where numbers from 0 - 100% represent growth inhibition, and numbers from -100% - 0 represent cell death. For example, a value of 40 represents 60% growth inhibition. A value of 0 means no net growth occurred over the course of the experiment. A value of -40 indicates 40% of cells at the beginning of the experiment died by the end of the experiment. A value of -100 means all cells are dead at the end of the experiment.
NCI-60 Human Tumor Cell Lines Screen was performed using the standard one-dose NCI protocol, which is described in more detail at https://dtp.cancer.gov/discovery_development/nci-60/default.htm.
Compounds with GIPRCNT values below 10 were considered active. Activity score was based on GIPRCNT using the following formula: […]
Score is 0 for GIPRCNT values of 100 or above, 50 for GIPRCNT values of 0, and 100 for GIPRCNT values of -100.
Take `CC(C)(O)CC(=O)NCCn1ccc2ncnc(Nc3ccc(Oc4cccc(C(F)(F)F)c4)c(Cl)c3)c21`: the growth was 7.32% (active). Take `CC(CCCC(=O)O)c1ccoc1` (stereo not given): the growth was 109%. Regarding `CC(C)=CCc1cc2c(cc1O)C1=C(C(=O)C3=C(NCCS3(=O)=O)C1=O)C(C=C(C)C)O2` (stereo not given), the growth is -22.3% (active). Regarding `O=c1[nH]ccc2c(S(=O)(=O)N3CCCNCC3)cccc12`, the growth is 84.9%. Next, `COc1ccc(-c2ccc3c(N4CCOC[C@@H]4C)nc(N4CCOC[C@@H]4C)nc3n2)cc1CO`: 11.6%; `CCCS(=O)(=O)Nc1ccc(F)c(C(=O)c2c[nH]c3ncc(-c4ccc(Cl)cc4)cc23)c1F`: 15.6%. With `COc1ccc(-c2nocc2-c2cc(OC)c(OC)c(OC)c2)cc1`, the growth was 20.4%.

In the case of `Nc1nc(N)c2cc(CNc3ccc(C(=O)NC(CC(=O)O)C(=O)O)cc3)ccc2n1` (stereo not given), the growth is 32.8%.

For the compound `Cc1nc(Nc2n[nH]c3c2CN(C(=O)N[C@H](CN(C)C)c2ccccc2)C3(C)C)c2sccc2n1`, the growth is -0.869% (active). In the case of `O=C(Cn1c(=O)ccn(CCCCCCCCOc2ccc(Br)cc2)c1=O)Nc1ccc(Oc2ccc(Cl)cc2)cc1`, the growth was 47.6%. Next, `Cc1ccc(NC(=O)Nc2ccc(Nc3ncnc4sc5c(c34)CCOC5)cc2)cc1Cl`: 88.9%. Take `COc1cc(C(=O)NNC(=O)c2ccc(NC(=O)CCl)cc2)cc(OC)c1OC`: the growth is 57.2%. Turning to `O=C(CNc1nnc(-c2ccc(Cl)cc2)o1)Nc1ccc(-c2nc3ccccc3s2)cc1`, the growth is 33.2%. In the case of `Cc1nc(-c2cn3c(n2)-c2ccc(-c4cnn(C(C)(C)C(N)=O)c4)cc2OCC3)n(C(C)C)n1`, the growth is 15.2%. On to `CCOc1cc2ncc(C#N)c(Nc3ccc(OCc4ccccn4)c(Cl)c3)c2cc1NC(=O)/C=C/CN(C)C`, for which the growth was 19.9%. Turning to `Cn1cnc2c(F)c(Nc3ccc(Br)cc3F)c(C(=O)NOCCO)cc21`, the growth is 72.9%.

For `Nc1ncnc2c1ccn2-c1cccc(NC(=O)c2ccc(N3CCOCC3)c(C(F)(F)F)c2)c1`, the growth was 47.8%.

For the compound `CC(C)[C@@H]1CC[C@]2(CO2)[C@@H]2C(=O)OCC(C(=O)O)=C[C@H]21`, the growth was -17.6% (active). In the case of `OCCNC(=S)Nc1ccc(-c2nc(N3C[C@H]4CC[C@@H](C3)O4)c3cccn3n2)cc1`, the growth is 16.7%. Next, `Cc1cc(-c2cc(O)ccc2Cl)cc2nnc(Nc3ccc(OCCN4CCCC4)cc3)nc12`: -42.9% (active). Take `c1ccc2c(c1)CCN(NCCN1CCCC1)C2`: the growth was 99.4%. Take `Cc1nn(-c2nc3ccccc3[nH]2)c2c1C(c1ccc(O)cc1)CC(=O)N2` (stereo not given): the growth is -14.4% (active).

As to `CCNC(=O)C#Cc1ccc2c(C(=Nc3ccc(CN(C)C)cc3)c3ccccc3)c(O)[nH]c2c1`, the growth was 10.9%. Consider `Cc1cc2c3c(cccc3c1)C(=O)c1ccccc1-2`, for which the growth was 87.2%. As to `CN(C)CCn1c(=O)c2c3cc4c(cc3n(CCN(C)C)c2c2ccc(Cl)cc21)OCO4`, the growth was 3.05% (active).

As to `Cc1cc(NCC(=O)Nc2ccc(-c3nc4ccccc4s3)cc2)no1`, the growth was 46.7%.

Turning to `CCOC(=O)Sc1ncnc2nc[nH]c12`, the growth is 4.03% (active). Consider `CC(C)=CCc1cc2c(cc1O)C1=C(C(=O)C3=C(C1=O)S(=O)(=O)CCN3)C(C=C(C)C)O2` (stereo not given), for which the growth was -38.2% (active).

`C=CC(=O)Nc1cc2c(Nc3ccc(F)c(Cl)c3)ncnc2cc1C#CC(C)(C)N1CCN(C)CC1`: the growth was -23.1% (active). Under `CCN(CC)CCOc1ccc(/C(=C(\C)c2ccc(Cl)cc2)c2ccc(Cl)cc2)cc1` stands 50.7%; under `CC(C)OP(=O)(CCC(=O)c1c[nH]c2ccccc12)OC(C)C`, 93.3%; under `O=C(NOC[C@H](O)CO)c1ccc(F)c(F)c1Nc1ccc(I)cc1F`, 66.6%. `CN1CC[C@H](c2c(O)cc(O)c3c(=O)cc(-c4ccccc4Cl)oc23)[C@H](O)C1`: the growth is 1.35% (active).

`Clc1ccc(Nc2nccc(Nc3ccc4[nH]ncc4c3)n2)cc1`: the growth is 23%.

Consider `CC(C)(C)CC(C)(C)Nc1c(-c2c(O)c3ccccc3oc2=O)nc2c(Cl)cc(C(F)(F)F)cn12`, for which the growth was 82.6%.

Take `O=C1NC(=O)/C(=C/c2ccc3nccc(-c4ccncc4)c3c2)S1`: the growth was -8.29% (active). Next, `N#Cc1c(-c2ccc(C(F)(F)F)cc2)c(F)c(NCCC2CCC(O)C2)n2c1nc1ccccc12` (stereo not given): 45.9%; `c1cn2cc(-c3ccc4cn[nH]c4c3)nc(Nc3ccc(N4CCOCC4)cc3)c2n1`: 61.8%. As for `CCN(CCCOc1ccc2c(Nc3cc(CC(=O)Nc4cccc(F)c4)[nH]n3)ncnc2c1)CCOP(=O)(O)O`, the growth is 46.5%. Turning to `CN1CCN(c2ccc(OC(F)(F)F)c(Nc3ncc4c(n3)-c3c(c(C(N)=O)nn3CCO)CC4)c2)CC1`, the growth was 18.3%.
